Laboratory results: PubChem BioAssay (NCATS)
Results filed as inconclusive are left out. Entries that show only a call come without a potency. Calls of active or inactive are those of the source. Calls come from the whole dose curve; as a rule, active = well fitted curve in the direction sought with a large enough effect; inconclusive = small, poorly fitted or top-dose-only effect, or another doubt; inactive = no such curve, though single readings can be large; an effect the other way counts as inactive or inconclusive.

Tests used:
[1] = target: Aldehyde dehydrogenase, mitochondrial (Homo sapiens) (UniProt P05091); assay: qHTS for Inhibitors of the Aldehyde Dehydrogenase Family (ALDH2) Primary screen (AID 2061308); note: nearly all actives have a fitted effect of over 55% in size
[2] = target: Retinaldehyde dehydrogenase 3 (Homo sapiens) (UniProt P47895); assay: qHTS for Inhibitors of the Aldehyde Dehydrogenase Family (ALDH1A3) Primary screen (AID 2061315)

Row | Structure (SMILES) | Potency [1] | Potency [2]
1 | COc1cccc(-c2nc3cc(NC(=O)c4ccc(C)c([N+](=O)[O-])c4)ccc3o2)c1 | inactive | inactive
2 | O=C(Cc1ccccc1)Nc1ccc(S(=O)(=O)Nc2nccs2)cc1 | inactive | inactive
3 | CC(C)C1=CC2=CCC3[C@](C)(CCC[C@@]3(C)C(=O)O)C2CC1O (stereo not given in full) | inactive | inactive
4 | Cc1ccc(-c2ccc(=O)n(CC(=O)NCCCc3ccccn3)n2)cc1 | inactive | inactive
5 | COc1ccc(S(=O)(=O)N2CCN(S(=O)(=O)c3ccc(OC)cc3)CC2)cc1 | inactive | inactive
6 | CCOc1cc(C)c(Cl)cc1S(=O)(=O)n1cnc2ccccc21 | inactive | inactive
7 | FC(F)(F)c1ccccc1-c1nc(NCc2ccc3c(c2)OCO3)c2ccccc2n1 | inactive | inactive
8 | O=c1c2ccccc2nc2sc(Nc3ccc4c(c3)CCC4)nn12 | inactive | inactive
9 | O=C(c1ccc2c(c1)ncn2-c1cccc(Cl)c1)N1CCCCC1 | inactive | inactive
10 | Cc1cccc(-n2cnc3cc(C(=O)N4CCC(c5ccccc5)CC4)ccc32)c1 | inactive | inactive
11 | CCN(CC)CCCCn1c(-c2ccccc2)nc2c(NCc3ccccc3)nc(C)nc21 | inactive | inactive
12 | COc1ccc(C2N=C(Nc3nc4ccccc4o3)NC3=C2C(=O)CCC3)cc1 (stereo not given) | inactive | inactive
13 | CCc1nn2c(=O)cc(N3C(C)CNCC3C)nc2s1 (stereo not given) | inactive | inactive
14 | COc1cc(O)c(C(CC(=O)N2CCC(Cc3ccccc3)CC2)c2ccc(C)cc2)c(OC)c1 (stereo not given) | inactive | inactive
15 | CNc1nc(C#N)c(-c2cccc3ccccc23)o1 | inactive | inactive
16 | Fc1ccc(-c2nnc(CCCCSc3nnc(-c4cccc5ccccc45)o3)o2)cc1 | inactive | inactive
17 | N#Cc1ccc(NC(=O)Nc2nnc(-c3ccncc3)s2)c(Cl)c1 | inactive | inactive
18 | CCCn1c(-c2ccc(F)cc2)nc2c(NCCCN(C)C)nc(C)nc21 | inactive | inactive

Row | Structure (SMILES) | Potency [1] | Potency [2]
19 | Cc1ccc(NS(=O)(=O)c2cc3c(cc2C)OCC(=O)N3)cc1C | inactive | inactive
20 | CC(=O)Nc1sc2c(c1-c1nc3ccccc3s1)CCN(C)C2 | inactive | inactive
21 | COCCN(CCOC)c1nc(C)nc2c1nc(-c1ccccc1)n2CCN1CCOCC1 | inactive | inactive
22 | C=CCNc1oc(-c2cccc3ccccc23)nc1C#N | inactive | inactive
23 | O=C(OCC#CCSc1nnc(-c2ccc3ccccc3c2)o1)c1cccs1 | inactive | inactive
24 | COc1ccc(C[C@H](C(=O)O)N2C(=O)c3ccc(C(=O)O)cc3C2=O)cc1 | inactive | inactive
25 | NC(=O)c1c(NC(=O)C2CCCO2)sc2c1CCCC2 (stereo not given) | inactive | inactive
26 | O=C(Nc1ccc(S(=O)(=O)Nc2nccs2)cc1)c1ccnc2ccccc12 | inactive | inactive
27 | COc1cccc2nc3sc(Nc4ccc5c(c4)CCC5)nn3c(=O)c12 | inactive | inactive
28 | c1nc(NCC2CCCCC2)c2cc(-c3ccc4c(c3)OCO4)ccc2n1 | inactive | inactive
29 | CC(=O)NC(c1cc(Cl)c2cccnc2c1O)C(C)C (stereo not given) | inactive | inactive
30 | O=C(OCC#CCSc1nnc(-c2c[nH]c3ccccc23)o1)c1ccc(F)cc1 | inactive | inactive
31 | O=C1Cc2cc(S(=O)(=O)N3CCN(c4cccc(C(F)(F)F)c4)CC3)ccc2N1 | inactive | inactive
32 | Fc1cc(Cl)cc(-c2ccc(CNc3nc(-c4ccccc4C(F)(F)F)nc4ccccc34)cc2)c1 | inactive | inactive
33 | Cc1cc(C)nc(NC(=S)N2CCN(c3nccc4occc34)CC2)c1 | inactive | inactive
34 | COc1ccc(C2NC(=O)c3ccccc3N2)cc1COc1c(C)cc(NC(C)=O)cc1C (stereo not given) | inactive | inactive
35 | Cc1cccc(C(=O)N2CCc3cc(-c4nc(NC(=O)Cc5ccc6c(c5)OCO6)sc4C)ccc32)c1 | inactive | inactive
